Screening data as filed in PubChem.
Hits are enriched below; roughly 21% of the tested compounds scored in any of these assays.
FBPA Giardia inh – qHTS Assay for Inhibitors of Fructose-1,6-bisphosphate Aldolase from Giardia Lamblia; Potency, µM (highest dose often 59.6 µM), for the others: top-dose activity, negative = inhibition, actives largely listed as inhibitors; purified Giardia FBPA; 290,000 compounds, 0.71% hits; AID 2451, 2010; further: potency means the concentration at half of the fitted maximal effect; on the % scale 0 is the no-effect control and ±100 the full control effect; nearly all actives have a fitted effect of over 55% in size
Target sequence (A8B2U2 whole entry, looked up): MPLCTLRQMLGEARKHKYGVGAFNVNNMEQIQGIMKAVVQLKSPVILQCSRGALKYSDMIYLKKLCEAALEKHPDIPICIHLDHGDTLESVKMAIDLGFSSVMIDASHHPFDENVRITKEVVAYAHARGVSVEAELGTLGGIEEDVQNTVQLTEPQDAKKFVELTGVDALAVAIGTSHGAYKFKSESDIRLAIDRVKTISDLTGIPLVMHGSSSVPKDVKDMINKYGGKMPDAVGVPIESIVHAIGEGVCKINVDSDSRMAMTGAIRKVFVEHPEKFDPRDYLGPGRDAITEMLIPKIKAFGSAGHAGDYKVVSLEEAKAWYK
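Giardia FBPA (40 nM reagent) was preincubated 10 min at RT with compound (up to 57.5 uM final), then substrate plus GAPDH/TPI/NAD/arsenate coupling system with diaphorase/resazurin was added; resorufin fluorescence (525/598 nm) was read after 20 min.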
Pf growth 48h – Primary qHTS for delayed death inhibitors of the malarial parasite plastid, 48 hour incubation | P. falciparum luciferase growth in erythrocytes, 48 h | Potency, µM (series often up to 28.7 µM), for the others: at the top dose activity change, negative = inhibition, actives largely listed as inhibitors | 310,000 compounds, 5.9% hits | AID 504832, 2011; further: potency means the concentration at half of the fitted maximal effect; on the % scale 0 is the no-effect control and ±100 the full control effect
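First compound was added to culture medium, then infected red cells at 0.1% parasitemia and 2% hematocrit (final). After incubation at 37 C under 5% CO2, luciferase detection reagent was dispensed and light output recorded.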
Cycloheximide cs – Cycloheximide Counterscreen for Small Molecule Inhibitors of Shiga Toxin | cell reporter, cycloheximide protein synthesis inhibition counterscreen | max response, % | 300,000 compounds, 12% hits | AID 2314, 2010; in the data active means max response mostly above about 13%, no sharp cut-off; inactive means mostly below about 14%; further: read at 38.3 µM for the half of the compounds with a filed dose; 0% is about no effect
Shiga inhibitor – A qHTS for Small Molecule Inhibitors of Shiga Toxin; Vero cells, Shiga toxin protein synthesis inhibition reporter; inhibition, % at 38.7 µM; 290,000 compounds, 9.2% hits; AID 2315, 2010; in the data active means inhibition mostly above about 28%, no sharp cut-off; inactive means mostly below about 43%; further: 0% is about no effect
Pf growth 96h – Primary qHTS for delayed death inhibitors of the malarial parasite plastid, 96 hour incubation; P. falciparum luciferase reporter growth, 96 h; Potency, µM (doses to about 28.7 µM), inactives show top-dose activity change, negative = inhibition, usual class: inhibitors; 320,000 compounds, 6.9% hits; further: potency means the concentration at half of the fitted maximal effect; on the % scale 0 is the no-effect control and ±100 the full control effect
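Readout is luminescence from an integrated firefly luciferase in P. falciparum. Red cells, 2% hematocrit and 0.05% parasitemia final, were cultured with compound through two parasite generations (96 hours) at 37 C, 5% CO2.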
NS1 function inh – qHTS Assay for Inhibitors of Influenza NS1 Protein Function | Potency, µM (top dose mostly 46.1 µM), without a hit: top-dose activity, positive = more growth | 270,000 compounds, 0.4% hits | AID 2326, 2010; calls by dose curve; further: potency means the concentration at half of the fitted maximal effect; actives are rising curves; nearly all actives have a fitted effect of over 50% in size
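S. cerevisiae expressing influenza A NS1, grown in glucose, washed, then diluted 1:100 into pH 6.0 -URA galactose medium with 23 nl compound. Growth recovery read as OD600; NS1-free strain serves as control.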
An asterisk follows results filed as active; i = inactive; ? = inconclusive; / = not tested or not shown; + = active, no number; ! = a repeat was not active. Unless noted, the call rests on the fitted dose curve; in most records, active means well fitted curve in the direction sought with a large enough effect; inconclusive means small, poorly fitted or top-dose-only effect, or another doubt; inactive means no such curve, though single readings can be large; an effect the other way counts as inactive or inconclusive.

SMILES	FBPA Giardia inh	Pf growth 48h	Cycloheximide cs	Shiga inhibitor	Pf growth 96h	NS1 function inh
CCC(C)(C)C1CCC(NC(=O)N2CCN(c3ccccc3O)CC2)CC1 (configuration not stated)	13%	?	8	2	-19%	0%
Cc1c(C)c2c(c(C)c1O)CCC(C)(COc1ccc(Cc3sc(=O)[nH]c3O)cc1)O2 (configuration not stated)	-10%	/	1	15	/	/
CCn1nnnc1SCC(=O)Nc1nc2ccc(OC)cc2s1	-3%	35%	25*	+	i	-12%
Cc1nn(-c2ccccc2)nc1-c1nnc(-c2ccc(C(F)(F)F)cc2)o1	4%	0.26µM*	-1	2	?	-2%
Cc1noc(C)c1COc1ccccc1C(=O)NCc1ccccc1Cl	/	?	/	/	5.2µM*	/
COc1ccccc1N(C(=O)c1snc(C(N)=O)c1N)C(C(=O)NC1CCCC1)c1ccc(N(C)C)cc1 (configuration not stated)	-7%	13µM*	-5	-2	5%	10%
COc1ccc(C(=O)c2c(C)c3ccccc3n2CC(O)CNC(C)C)cc1 (configuration not stated)	-5%	12µM*	-7	-12	?	-9%
COc1ccc(-n2[nH]c3c4c(ncc3c2=O)CCCCC4)cc1	7%	/	-3	14	/	/
COc1ccc2ccccc2c1CNCCc1ccccc1	1%	10µM*	-6	-26	4%	-15%
O=C(Nc1cccc(C(F)(F)F)c1)Oc1ccc(Cl)c2cccnc12	9%	2.6µM*	27	21	2.3µM*	-77%
CC(=O)OCC[C@H](NS(=O)(=O)OCC(Cl)(Cl)Cl)c1ccccc1	-3%	0%	-3	-12	?	14%
COc1ccc(NC(=O)/C=C/c2cccc(C(F)(F)F)c2)cn1	-11%	?	7	-2	?	-13%
N#CC(C#N)=Cc1ccc(O)cc1	-14%	/	20	+!	/	/
COc1cccc(OCCCOc2ccc([N+](=O)[O-])cc2Cl)c1	0%	-6%	16	2	13%	-2%
O=C1c2ccccc2C(=O)c2cc(NC(=O)C3CC3)ccc21	1%	256%	20*	33*	?	0%
Cc1occc1C(=O)O/N=C(\N)c1ccccc1	0%	-26%	51*	72*	12µM*	-3%
COC(=O)C1=C(C)N(C)C(=S)NC1c1ccc(OC)cc1OC (configuration not stated)	4%	-11%	2	10	9%	-5%
CCCN1CCC(=NNc2ccc(C(=O)O)cc2)CC1	-9%	113%	30*	40*	61%	7%
Cc1cc(OCC(=O)NCCCN2CCOCC2)c2c(C)cc(=O)oc2c1	0%	23%	-3	-6	46%	-4%
Cc1ncsc1C(=O)Nc1nc2c(s1)CC(C)CC2 (configuration not stated)	-10%	/	27*	82*	/	-62%
O=S(=O)(NCc1ccccc1Br)c1cccs1	-1%	27%	11*	-5	?	-11%
CCOC(=O)c1c(N)sc(C(N)=O)c1C	2%	14%	-3	-1	0%	1%
CCN(C(=O)C1CCCCC1)c1nnc(-c2cccnc2)s1	12%	?	12	-3	0%	-47%
O=C(CCN1C(=O)c2ccccc2C1=O)C1=NN[C@@H]2C(=O)N(c3ccc4c(c3)OCCO4)C(=O)[C@H]12	6%	16%	-2	18	0%	-14%
CCN1CCN(c2c(Cl)cccc2NC(=O)c2ccco2)CC1	1%	-13%	-3	-13	-21%	-1%
CC1CCCC(NC(=O)NC(=O)COC(=O)C2=NN(c3ccccc3)C(=O)CC2)C1C (configuration not stated)	/	3%	/	/	?	/
COc1ccc(/C=C/C(=O)NCCc2ccc(OC)c(OC)c2)cc1	-15%	?	1	-8	-24%	-12%
